This test concerns VDR:RXRa (NR concentration 270 nM, RXRa partner concentration 90 nM). As to the kind of experiment: PBM binding z-score (relative to random genomic background probes); higher = stronger binding; sequences stand for … in GC…GCGATTGACAGCGTAGAATGAAGG
The method, then: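 Protein-binding microarray (Agilent 4x180K custom design, double-stranded 60-nt probes: 5' GC cap, 34-nt variable region, 24-nt constant primer region; full probe sequence given). Purified or IVT nuclear receptor:RXRα heterodimers (3:1 NR:RXRα, mostly 270:90 nM) or homodimers were incubated for 1 h in PBS with 2% milk and no ligand, then detected with Alexa488 antibodies. Fluorescence from o1-orientation probes (~5 replicates averaged) was converted to z-scores against 500 random hg19 background probes. Variable regions are seed direct-repeat (DR0–DR5) sites, all their single-nucleotide variants and half-site ablations.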
CTATGTCGGTTAAGGGGGTCATTCAGTTTGAAAG: the PBM binding z-score came to 6.77.

Consider ACTTACGGGTCAACGAAGTTATAGCACGCGTATA, for which the PBM binding z-score stood at 4.19.

For the sequence ACTCGGAGGGCAAAGGTCAGAGCTACGCCAGTGA, the PBM binding z-score was determined as 4.32.

Take ATCTCTAGGTAAAGTTCATTGAAAGATCGATAGA: the PBM binding z-score is 3.08.

For the sequence TCTCGGAGGACACGAAAGGTCTGAGCTCGACATC, the PBM binding z-score amounted to 0.182.

TTACCAAGGTGAAAGGTCGTTGAGGCACGCCTTG registered a PBM binding z-score of 3.55.

Sequence ACTAGTAGGCCAAGGGTCACTCAAGATTAGTCCG came in with a PBM binding z-score of 2.93.

Consider CTATGTAGGGTAAGGGGGTCATTCAGTTTGAAAG, for which the PBM binding z-score was determined as 7.01.

Take GATACAGGGTCAATGCCAGAGTACGCGTATTGAT: the PBM binding z-score stood at 3.93.

In the case of CTCGAAAGGTCGGTTGAGGTCAGTATACGGATAA, the PBM binding z-score was determined as 6.09.

In the case of CCGAGTAGGTTACGAGGGGGCCTTCAGTGCGAAT, the PBM binding z-score is 1.73.

With CCGAGTAGGTTACGAGGGGGCAATCAGTGCGAAT, the PBM binding z-score stood at 4.72.

In the case of CCGAGTAGCTTACGAGGGGGCATTCAGTGCGAAT, the PBM binding z-score worked out at 3.41.

ACTCGGAGGACAAACGTCAGAGCTACGCCAGTGA: the PBM binding z-score is -0.401.

TGTCAGAGTTCAAAGGTAACGTAAGTATCCACAC registered a PBM binding z-score of 5.75.

As for AGAATGAGGTTACCAAAGATCAGTGAAACGCTTG, the PBM binding z-score was 1.45.

The sequence CGTCCAACGTCAAGGTCAGTGAAAGAGACTCGAA showed a PBM binding z-score of 1.18.

The sequence ATCGAAAGGTCGAAGGTGAGTACACCCACCCGAA registered a PBM binding z-score of 3.97.

CTAACTAGGTCACGAAAGGTCAAAGTCGAATGAC returned a PBM binding z-score of 6.76.

On to CGTCCAAGGTCAGAGAGGTCAGTGTATGCCGAGT, for which the PBM binding z-score amounted to 7.31.

Take CTAAGTAGGTTAAGGGGGTCATTCAGTTTGAAAG: the PBM binding z-score is 7.19.

The sequence ACTAGTTGGTCAGCTGAGGTCACACTCAATTCGG came in with a PBM binding z-score of 4.54.

On to CTATGTAGGTGAAGGGGGTCATTCAGTTTGAAAG, for which the PBM binding z-score came out at 7.13.

The sequence GATACAGGGTCAGCTAGAGGTCAGAGTATGGAAA gave a PBM binding z-score of 6.14.

For ATCTCTAGGTGAAAGTTCAGTGAATCCCGAGGAT, the PBM binding z-score was found to be 1.83.

As to CCTAGCAGGCCAATCGGGGTCACTCAAGGCTTGA, the PBM binding z-score turned out to be 5.36.

For the sequence CGAACTAGGTCACCAGCACAGTGAAGAGGTTGGA, the PBM binding z-score was 1.89.

For GATACAGGGTCAACTAGAGGCCAGAGTATGGAAA, the PBM binding z-score was 4.98.

On to CCGAGTAGGTTACGAGCGGGCATTCAGTGCGAAT, for which the PBM binding z-score was determined as 0.355.

In turn, CGATCTAGGTCACCAGGACAGTGAAGAGGTTGGA returned a PBM binding z-score of 1.76.

ATATGAAGGTTATCGGGTCATTCAGTTTGCGCAT showed a PBM binding z-score of 5.41.

The sequence CCTTACGGGTCACTTACAGGTTATAGCATTTGGA had a PBM binding z-score of 3.6.

In turn, ATATGTAGGTTAGGATCATTCAGAAAGTAGGGAA gave a PBM binding z-score of 0.744.

For the sequence CCTACTGGGCCAAAGGCCATTGATTCCAATGCTC, the PBM binding z-score is -0.327.

For ACTCGGAGGACAAAGGTCACAGCTACGCCAGTGA, the PBM binding z-score turned out to be 4.95.

As for CAAACTAGGTCACGAGGTCAAAGTCCGCTTCCCG, the PBM binding z-score came to 6.42.

Consider CCTAGTTGGTCAAGGTCACACATGCTATAGGTAC, for which the PBM binding z-score is 4.33.

The sequence TCGAGTAGGTTACGGGGGCTTTCAGGGATGAAGA gave a PBM binding z-score of 2.02.

CAAACTAGGTCACGAAAGGTCAAAGCCGAATGAC displayed a PBM binding z-score of 6.5.

Sequence TAGCCTAGGTCATGCGGGCCAGTATAGTGTCGGC registered a PBM binding z-score of 2.89.
